Source: PubChem BioAssay (several laboratories)
Rows were chosen to be rich in hits. Some 27% of all compounds tested hit in one or more screens of this group.
CYP2C9 inh: inhibitors of human CYP2C9; AID 777; CYP2C9 Supersomes, luciferin-H conversion, luminescence; inhibition, % at 5 µM; hit rate 20% among 96,000; P11712;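 active = blocking of liver enzyme CYP2C9 beyond about 50% at 5 µM, limit read from the data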
sEH inhibitor: blocks human soluble epoxide hydrolase activity. recombinant human sEH enzymatic activity assay. inhibition, % at 2 µM. hit rate 0.34% among 91,000. P34913; in the data active = inhibition above about 80%
CYP2C9 activ: activators of human CYP2C9 | P11712 | recombinant CYP2C9, luciferin-H conversion, luminescence; hits give high values; factor 1 = untreated enzyme, 0 = blocked | activation factor at 5 µM | hit rate 1.4% among 96,000;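 active = activation factor of 2 or more for CYP2C9 at a 5 µM dose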
sEH activator: soluble epoxide hydrolase (human) activation; P34913; purified human sEH enzymatic activity, activator screen; activation, % at 2 µM; hit rate 0.04% among 91,000; in the data active = activation above about 37%
CYP2C19 activ: cytochrome P450 2C19 (human) activation. AID 1025. activation factor at 5 µM. 96,000 tested, under 10 active. P33261. recombinant CYP2C19, luciferin-H EGE luminescence; hits give high values; 0 = fully inhibited enzyme, 1 = untreated enzyme;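 active = activation factor of at least 2 at 5 µM in the primary screen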
Target sequence (P33261 whole entry, looked up): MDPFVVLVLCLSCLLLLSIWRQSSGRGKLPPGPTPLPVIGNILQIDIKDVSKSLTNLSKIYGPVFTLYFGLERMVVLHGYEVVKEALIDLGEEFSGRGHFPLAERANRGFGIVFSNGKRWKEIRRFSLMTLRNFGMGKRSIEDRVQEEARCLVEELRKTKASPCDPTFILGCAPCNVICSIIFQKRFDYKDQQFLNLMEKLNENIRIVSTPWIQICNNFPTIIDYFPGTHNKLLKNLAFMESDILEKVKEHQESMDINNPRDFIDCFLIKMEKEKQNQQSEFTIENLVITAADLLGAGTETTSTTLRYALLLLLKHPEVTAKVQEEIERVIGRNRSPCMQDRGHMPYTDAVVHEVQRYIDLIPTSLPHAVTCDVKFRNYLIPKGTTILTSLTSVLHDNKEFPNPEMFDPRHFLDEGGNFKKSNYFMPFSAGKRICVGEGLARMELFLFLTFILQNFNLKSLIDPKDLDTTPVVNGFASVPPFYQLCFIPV
CYP2C19 inh: inhibitors of human CYP2C19 | CYP2C19 Supersomes, luciferin-H EGE luminescence, 30 min | P33261 | hit rate 21% among 96,000 | inhibition, % at 5 µM;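 active = CYP2C19 inhibition above a set limit at 5 µM in the primary screen, cut at about 50% in these data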
Each line names hits and unclear results; the compound was inactive in the other large screens.

CC1(C)NC(=O)N(CC(O)CN(Cc2ccccc2)Cc2ccccc2)C1=O (configuration not stated)	CYP2C19 inh 84.7
N#CC1=C(N)N2C(=C(C#N)C13CCCCC3)SC1CCCCC12O (configuration not stated)	none (no result: sEH inhibitor, sEH activator)
COc1ccc(S(=O)(=O)N(C)CC(=O)Nc2ccc(C(F)(F)F)cc2)cc1Cl	CYP2C9 inh 56.6
CCCCNC(=O)c1cc2c(=O)n3cccc(C)c3nc2n1C	none (no result: sEH inhibitor, sEH activator)
Cc1ccc(S(=O)(=O)N2CCN(CC(=O)NC(=O)NCc3ccccc3)CC2)cc1C	none
CCCCNc1ccccc1C(=O)OCC(=O)Nc1ccc(S(N)(=O)=O)cc1	CYP2C9 inh 85.5
CC(=O)c1c(C)[nH]c(C(=O)CSc2nnc(CN3CCCCCC3=O)n2-c2ccccn2)c1C	none
CCN(CC)S(=O)(=O)c1ccc2[nH]cc(C(=O)NCCN3CCCCCC3)c(=O)c2c1	none
C/C(=N\OC(=O)c1ccc(C)cc1)c1sc(C)nc1C	none
Cc1cc(C(=O)CC#N)c(C)n1-c1ccc(OC(F)F)cc1	CYP2C9 inh 79, CYP2C19 inh 91
CCOC(=O)c1sc(=S)n(CC)c1N	CYP2C9 inh 72, CYP2C19 inh 84 (no result: sEH inhibitor, sEH activator)
CCCCOP(=O)(c1ccc(N(C)C)cc1)C(O)c1ccncc1 (configuration not stated)	CYP2C9 inh 73.7, CYP2C19 inh 80.1
NC(=O)CCn1nc(-c2ccc(Cl)cc2)c2ccccc2c1=O	CYP2C19 inh 57.3
O=C(c1cc(-c2cccc(O)c2)on1)N1CCCCC1	CYP2C19 inh 51 (no result: sEH inhibitor, sEH activator)
CSCCC(C(=O)Nc1ccc2c(c1)OCO2)N1C(=O)c2ccccc2C1=O (configuration not stated)	CYP2C9 inh 52.2
CC(C)C(OC(=O)c1ccco1)C(=O)NCc1cccs1 (configuration not stated)	CYP2C19 inh 69
CC1=C(C#N)C(Nc2cccc(C)n2)(C(F)(F)F)C(=O)N1 (configuration not stated)	CYP2C19 inh 75
CCCn1c(SCC(=O)Nc2sc(C)c(C)c2C(=O)OCC)nc2c1c(=O)n(C)c(=O)n2C	CYP2C9 inh 66
COC(=O)c1ccc(C(=O)OC)c(NC(=O)CS(=O)(=O)Cc2ccccc2)c1	none
CN(C)CCCNC(=O)c1cc(S(=O)(=O)N2CCOCC2)ccc1F	none
O=C(c1ccc2ncsc2c1)N1CCN(c2ccc(O)cc2)CC1	none
C=CCn1c(CSc2nc3ccccc3s2)nnc1SCC(=O)NCc1cccnc1	none (no result: CYP2C9 inh, CYP2C9 activ, CYP2C19 activ, CYP2C19 inh)
CC(Oc1ccccc1F)C(=O)Nc1ccc2ccccc2c1 (configuration not stated)	none (no result: CYP2C9 inh, CYP2C9 activ, CYP2C19 activ, CYP2C19 inh)
Cc1nn(Cc2cccc(C(=O)Nc3ccn(Cc4ccccc4)n3)c2)c(C)c1[N+](=O)[O-]	none
COc1ccc(-c2csc(C)n2)cc1	none (no result: CYP2C9 inh, CYP2C9 activ, CYP2C19 activ, CYP2C19 inh)
CC1(C(=O)NC23CC4CC(CC(C4)C2)C3)CC1(Cl)Cl (configuration not stated)	none
COc1ccccc1NC(=S)NC(=O)CCCOc1ccc(Cl)cc1Cl	none
Cc1cc(NC(=O)CSc2ncnc3ccccc23)no1	none
CC1(C)CC(=O)C2=C(C1)Nc1ccccc1NC2c1ccc2c(c1)OCO2 (configuration not stated)	none
Oc1ccccc1-c1cc(C(F)(F)C(F)F)nc(-c2ccccc2)n1	none
CCOc1cc(C2CC(=O)N3CN(C4CCCCC4)CSC3=C2C#N)ccc1O (configuration not stated)	CYP2C9 inh 82.0, CYP2C19 inh 53.1
Cc1sc(-n2c(C)cc(/C=N/n3cnnc3)c2C)c(C#N)c1C	CYP2C9 inh 82.9, CYP2C19 inh 89.4
Cc1ccc(C(=O)N/C(=C/c2ccc(-c3cc(C(F)(F)F)ccc3Cl)o2)C(=O)NCc2cccnc2)cc1	CYP2C9 inh 57.6 (no result: sEH inhibitor, sEH activator)
COC(=O)c1ccc(CSc2nc3c(c(=O)n2-c2ccccc2)SCC3)o1	CYP2C9 inh 86 (no result: sEH inhibitor, sEH activator)
Cc1ccc(Sc2c(C)[nH]n(C(C)(C)C)c2=O)cc1	CYP2C9 inh 87, CYP2C19 inh 88
Cc1ccc(C(=O)CC(C(=O)O)n2cccn2)cc1 (configuration not stated)	none (no result: sEH inhibitor, sEH activator)
COC(=O)C1CCN(S(=O)(=O)c2ccc(NC(C)=O)cc2)CC1	none
CCC1(N(C(C)=O)c2ccc(OC)cc2)C(=O)c2ccccc2C1=O	none
CCCOC(=O)c1ccc(Oc2c(-c3ccc(O)cc3O)n[nH]c2C)cc1	CYP2C9 inh 97.5, CYP2C19 inh 87.4
CCn1c(SCC(=O)c2cc(OC)ccc2OC)nnc1C1CC1	CYP2C19 inh 93.9
CCN(CC)C(=O)c1sc(NC(=O)Cc2ccc(OC)cc2)c(C#N)c1C	CYP2C9 inh 77.9, CYP2C19 inh 77.6
O=C(c1ccc(N2CCOCC2)cc1)c1cccs1	none
CCCC(=O)Nc1cccc(NC(=O)CN2CCN(c3ccccc3OC)CC2)c1	CYP2C9 inh 76.8, CYP2C19 inh 87.8 (no result: sEH inhibitor, sEH activator)
O=C(NC1CCCCC1)c1noc2c1CCCCC2	CYP2C19 inh 94.3 (no result: sEH inhibitor, sEH activator)
O=S(=O)(c1ccccc1C(F)(F)F)N1CCOCC1	none
Cc1ccc(S(=O)(=O)Nc2ccc3nc(C)sc3c2)cc1	CYP2C9 inh 79
COc1ccc(-c2ccnc3nc(N4CCN(c5ccccc5)CC4)nn23)cc1	CYP2C9 inh 61
CCCCc1c(C)nn(-c2nnc3c4ccccc4n(C)c3n2)c1C	none
Cc1onc(-c2ccccc2)c1C(=O)Nc1ccc(S(=O)(=O)NC2=NCCCCC2)cc1	none
CC1CCC(C(C)C)C2=C1C(C#N)(C#N)C(C#N)(C#N)C(c1ccccc1)N2 (configuration not stated)	CYP2C9 inh 70.4
Cc1ccc(NC(=O)c2ccccc2)cc1OC(=O)c1ccccc1	none
O=C(Nc1nnc(-c2ccccc2Cl)o1)c1nc2ccccc2s1	CYP2C19 inh 68.6
COc1ccc2c(CC(=O)OCC(=O)NC(=O)c3cccn3C)coc2c1	none
O=C(Nc1ccc(S(=O)(=O)N2CCN(Cc3ccccc3)CC2)cc1)c1cnccn1	CYP2C9 inh 51.6
CC(O)(CS(=O)(=O)Cc1cccc(C(F)(F)F)c1)C(=O)Nc1cccc(C(F)(F)F)c1 (configuration not stated)	none
COc1cccc(Nc2ncccc2C(=O)NCc2ccccc2)c1	none
Cc1cc(C)nc(Sc2ncnc3sc4c(c23)CCC4)n1	none (no result: CYP2C9 inh, CYP2C9 activ, CYP2C19 activ, CYP2C19 inh)
CNC(=O)CN(c1cc(C)ccc1OC)S(=O)(=O)c1ccc(C)cc1	none
COc1ccc(C(=O)N2CCN(c3c(C)cccc3C)CC2)cc1OC	none
CSc1nnc(C)c(/C=C/Nc2ccc(Cl)cc2)n1	CYP2C9 inh 57
CCCn1c(SCC(=O)Nc2ccccc2C(=O)OC)nc2c1c(=O)n(C)c(=O)n2C	CYP2C9 inh 72
COc1ccccc1N=c1scc(-c2ccc3c(c2)NC(=O)CO3)n1CC1CCCO1 (configuration not stated)	none (no result: sEH inhibitor, sEH activator)
N#Cc1c(C(F)(F)F)cc(-c2ccc(Cl)c(Cl)c2)nc1SCCN1CCOCC1	none
